According to ChEMBL document CHEMBL2218924, “A broad activity screen in support of a chemogenomic map for kinase signalling research and drug discovery” (Biochem J, 2013):

Target: T1, 3-phosphoinositide-dependent protein kinase 1 (Homo sapiens) (UniProt O15530)
T1 sequence (whole entry): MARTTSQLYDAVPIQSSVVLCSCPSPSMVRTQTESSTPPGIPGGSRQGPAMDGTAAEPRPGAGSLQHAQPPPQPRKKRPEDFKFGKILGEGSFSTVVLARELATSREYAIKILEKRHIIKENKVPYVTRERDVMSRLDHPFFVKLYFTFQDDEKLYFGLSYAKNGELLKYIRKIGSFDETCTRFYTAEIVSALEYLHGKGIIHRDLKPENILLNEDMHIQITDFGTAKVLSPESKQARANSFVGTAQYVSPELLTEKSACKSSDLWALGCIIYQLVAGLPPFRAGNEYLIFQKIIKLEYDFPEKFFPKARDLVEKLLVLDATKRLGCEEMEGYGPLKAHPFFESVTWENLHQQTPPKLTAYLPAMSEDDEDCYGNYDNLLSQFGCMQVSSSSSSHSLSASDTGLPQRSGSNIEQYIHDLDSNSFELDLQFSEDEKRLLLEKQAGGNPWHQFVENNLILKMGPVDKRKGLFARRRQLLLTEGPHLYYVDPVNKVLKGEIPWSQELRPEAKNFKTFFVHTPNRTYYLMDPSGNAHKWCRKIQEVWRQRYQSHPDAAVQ
Conditions: at 10 µM

Structure (SMILES) | residual activity [%]
CO[C@H]1C[C@@H]2CC[C@@H](C)[C@@](O)(O2)C(=O)C(=O)N2CCCC[C@H]2C(=O)O[C@H]([C@H](C)C[C@@H]2CC[C@@H](O)[C@H](OC)C2)CC(=O)[C@H](C)/C=C(\C)[C@@H](O)[C@@H](OC)C(=O)[C@H](C)C[C@H](C)/C=C/C=C/C=C/1C | 126
N#CCCc1ccc2c(c1)-c1[nH]c3ccc([N+](=O)[O-])cc3c1CC(=O)N2 | 6
Cc1cc(Nc2nc(-c3ccccc3)nc3ccccc23)n[nH]1 | 39
c1ccc(-c2n[nH]cc2-c2ccnc3ccccc23)nc1 | 104
O=C(O)c1ccc2c3c1cccc3c(=O)n1c3ccccc3nc21 | 82
O=c1cc(-c2cccc3c2Sc2ccccc2S3)oc(N2CCOCC2)c1 | 107
CO[C@@H]1[C@H](N(C)C(=O)c2ccccc2)C[C@H]2O[C@]1(C)n1c3ccccc3c3c4c(c5c6ccccc6n2c5c31)C(=O)NC4 | 1
Oc1ccc(-c2nc(-c3ccc(F)cc3)c(-c3ccncc3)[nH]2)cc1 | 94
COc1ccc(S(=O)(=O)N(CCO)c2ccccc2CN(C)C/C=C/c2ccc(Cl)cc2)cc1 | 114
O=C1NC(=O)/C(=C/c2ccc3c(c2)OC(F)(F)O3)S1 | 106
CCN(CC)C(=O)c1ccc(Nc2nc(OCC3CCCCC3)c3nc[nH]c3n2)cc1 | 3
Cn1nc2c3c(cccc31)C(=O)c1ccccc1-2 | 74
O=C1Nc2ccccc2/C1=C1/Nc2ccccc2/C1=N\OCCC(O)CO (configuration not stated) | 6
O=[N+]([O-])c1ccc(-c2nc(-c3ccc(F)cc3)c(-c3ccncc3)[nH]2)cc1 | 100
Ic1cccc(CSc2nnc(-c3ccncc3)o2)c1 | 44
Cc1ccc(NC2=CC(=O)c3sc(C)nc3C2=O)cc1 | 102
CCOc1cc2ncnc(Nc3cccc(Br)c3)c2cc1OCC | 86
COc1cc2ncnc(Nc3ccc(NC(=O)c4ccccc4)cc3)c2cc1OC | 106
COc1cccc(-c2cc(=O)c3ccccc3o2)c1N | 99
CN(C)CCCn1cc(C2=C(c3c[nH]c4ccccc34)C(=O)NC2=O)c2ccccc21 | 15
O=Nc1c(-c2c(O)[nH]c3ccccc23)[nH]c2ccccc12 | 9
COc1ccc(C(=O)Nc2sc3c(c2C(N)=O)CCCC3)cc1OC | 96
C[C@@H](N)[C@H]1CC[C@H](C(=O)Nc2ccncc2)CC1 | 83
Cn1cc(/C=C2\C(=O)Nc3ccc(S(N)(=O)=O)cc32)c2ccccc21 | 32
O=c1c2ccccc2[nH]c(=S)n1CCN1CCC(=C(c2ccc(F)cc2)c2ccc(F)cc2)CC1 | 111
c1ccc2c(-c3ccncc3)c[nH]c2c1 | 110
COc1cc2ncnc(N3CCN(C(=O)Nc4ccc(Oc5ccccc5)cc4)CC3)c2cc1OC | 116
NC(=O)c1ccc2[nH]c(-c3ccc(Oc4ccc(Cl)cc4)cc3)nc2c1 | 107

Target: cAMP-dependent protein kinase catalytic subunit alpha (Homo sapiens) (UniProt P17612)
Conditions: at 1 µM

Structure (SMILES) | residual activity [%]
CO[C@H]1C[C@@H]2CC[C@@H](C)[C@@](O)(O2)C(=O)C(=O)N2CCCC[C@H]2C(=O)O[C@H]([C@H](C)C[C@@H]2CC[C@@H](O)[C@H](OC)C2)CC(=O)[C@H](C)/C=C(\C)[C@@H](O)[C@@H](OC)C(=O)[C@H](C)C[C@H](C)/C=C/C=C/C=C/1C | 112
O=C(O)c1ccc2c3c1cccc3c(=O)n1c3ccccc3nc21 | 73
O=c1cc(-c2cccc3c2Sc2ccccc2S3)oc(N2CCOCC2)c1 | 102
COc1ccc(S(=O)(=O)N(CCO)c2ccccc2CN(C)C/C=C/c2ccc(Cl)cc2)cc1 | 105
Cc1cc2ncc(-c3ccccc3)nc2cc1C | 86
Cc1cncc2cccc(S(=O)(=O)N3CCCN(C(=O)CN)C[C@H]3C)c12 | 69
CC(=O)c1ccc(N2CCOCC2)cc1O | 87
c1ccc(-c2n[nH]c3c2oc2ccccc23)cc1 | 70
O=C1NC(=O)/C(=C/c2ccc3c(c2)OC(F)(F)O3)S1 | 102
CCN(CC)C(=O)c1ccc(Nc2nc(OCC3CCCCC3)c3nc[nH]c3n2)cc1 | 80
Cn1nc2c3c(cccc31)C(=O)c1ccccc1-2 | 87
O=[N+]([O-])c1ccc(-c2nc(-c3ccc(F)cc3)c(-c3ccncc3)[nH]2)cc1 | 97
N#CC(C#N)=C(N)/C(C#N)=C/c1ccc(O)cc1 | 82
Ic1cccc(CSc2nnc(-c3ccncc3)o2)c1 | 99
Cc1ccc(NC2=CC(=O)c3sc(C)nc3C2=O)cc1 | 102
CCOc1cc2ncnc(Nc3cccc(Br)c3)c2cc1OCC | 73
COc1cc2ncnc(Nc3ccc(NC(=O)c4ccccc4)cc3)c2cc1OC | 71
Cc1cccc(-c2[nH]c(C(C)(C)C)nc2-c2ccc3c(c2)OCO3)n1 | 87
COc1cccc(-c2cc(=O)c3ccccc3o2)c1N | 96
CN(C)CCCn1cc(C2=C(c3c[nH]c4ccccc34)C(=O)NC2=O)c2ccccc21 | 60
O=Nc1c(-c2c(O)[nH]c3ccccc23)[nH]c2ccccc12 | 90
COc1cc2ncc(-c3ccccc3)nc2cc1OC | 99
COc1ccc(C(=O)Nc2sc3c(c2C(N)=O)CCCC3)cc1OC | 97
C[C@@H](N)[C@H]1CC[C@H](C(=O)Nc2ccncc2)CC1 | 96
Cn1cc(/C=C2\C(=O)Nc3ccc(S(N)(=O)=O)cc32)c2ccccc21 | 93
O=c1c2ccccc2[nH]c(=S)n1CCN1CCC(=C(c2ccc(F)cc2)c2ccc(F)cc2)CC1 | 92
c1ccc2c(-c3ccncc3)c[nH]c2c1 | 93
COc1cc2ncnc(N3CCN(C(=O)Nc4ccc(Oc5ccccc5)cc4)CC3)c2cc1OC | 102
NC(=O)c1ccc2[nH]c(-c3ccc(Oc4ccc(Cl)cc4)cc3)nc2c1 | 106
